Reference: ChEMBL document CHEMBL3988442, “University of Dundee, Small-Polar-MMV Screening Library” (2021)
About 13,000 (27%) of roughly 48,000 compounds showed an effect of 50% or more. This is one part of the list.

Tested on: Wolbachia pipientis
Experiment: Anti-Wolbachia Cell-Based Screen
Assay type: functional
Design: scale not given: in the data most compounds retested in dose-response had high values
Settings: 5 µM

SMILES	Percent Effect
Cc1ccc(C)c(CC(=O)Nc2cccc(C(=O)N(C)C)n2)c1	-5.2%
CN(Cc1ccco1)C(=O)NC(Cn1ccnc1)C(C)(C)C (centres undefined)	-3.966%
CC(C)c1nc(C2CCCN2CC(=O)Nc2ccc(Cl)cn2)no1 (centres undefined)	-4.076%
CC(C)c1nnc(CN2CCN(C(C)c3nc(C4CC4)no3)CC2)o1 (centres undefined)	138.5%
COc1ncccc1CN1Cc2nccn2CC(Cn2cccn2)C1 (centres undefined)	99.64%
COc1ccc(C2CCCN2C(=O)CCNc2ncccn2)cc1 (centres undefined)	1.66%
CS(=O)(=O)CCC(=O)Nc1cc(F)ccc1OCC1CCCO1 (centres undefined)	92.36%
CCCc1nc(CN(CC)C(=O)c2ccc(OC)c(OC)c2)no1	-5.69%
O=C(Nc1ccc(Cl)cn1)c1cncc(C2CCNCC2)n1	119.3%
O=C(Nc1cc(-c2ccccn2)no1)C1CC1	-13.86%
COc1ccc(CN(C)[C@@H]2COC[C@H]2c2ccc(F)cc2)cc1.O=C(O)CC(O)(CC(=O)O)C(=O)O	117.4%
COc1c(C)cnc(CNC(=O)c2cc(C)nc3c2c(C)nn3C)c1C	-8.384%
O=C(Oc1ccccc1)N1CCC(CNS(=O)(=O)c2cccnc2)CC1	12.7%
CSc1nccc(N2C[C@@H](CN3CCCCC3)[C@@H](CO)C2)n1	104.9%
Cc1nn(C)cc1-c1cc(C(=O)NCC(C)(C)c2ccc(F)cc2)n[nH]1	130.7%
CC(C)S(=O)(=O)N(C)C(=O)CCc1ccsc1	-69.32%
CCOCCN1CCN(CCc2nc3ccccc3c(=O)[nH]2)CC1	-16.1%
NC(=O)c1ccc(C(=O)N2CCCC(n3ccnc3)C2)s1 (centres undefined)	109.7%
COc1ccc(C(=O)N2CCC(Oc3cccc(C)c3)(C(=O)O)CC2)o1	-1.031%
O=C(CCc1nc(Cl)n[nH]1)N[C@H]1CC[C@H]1NC1Cc2ccccc2C1	-20.04%
Cc1cccc(-c2nc(C)nn2CC(=O)N(C)C2CC2)c1	-1.032%
COc1ccccc1N1CCC(CNCc2cccc(C#N)c2)C1 (centres undefined)	-2.203%

SMILES	Percent Effect
CC(C)NC(=O)[C@H]1C[C@@H]2[C@@H](C1)OCCN2Cc1cnn(C)c1.O=C(O)C(F)(F)F	-20.9%
COc1ccc(-c2ccccc2CCN)c(OC)c1OC	-10.47%
CC(Nc1ccc(Oc2cccc(C#N)c2)cc1)C(=O)NC1CC1 (centres undefined)	1.244%
O=C1CN(C(=O)C2CCCOC2)CCN1Cc1ccc(Cl)cc1 (centres undefined)	-1.465%
Cc1ccc(NC2CCN(C(=O)CCc3nccs3)CC2)nn1	139%
CC(C)c1nc(C2CCCN2Cc2ccn(C)c(=O)c2)no1 (centres undefined)	-1.235%
CCNS(=O)(=O)c1ccc2c(c1)c(=O)n(CC)c(=O)n2CC	90.08%
O=C(Nc1ccc(F)cc1)C1CSCN1 (centres undefined)	136.1%
Cn1ncc2c(N3CCN(C(N)=O)CC3)nc(C3CCCC3)nc21	2.978%
CC(=O)N1CCN(c2nc3c(cnn3C(C)(C)C)c(=O)[nH]2)CC1	-9.111%
N#CCSCCCN1CCN(C(=O)C2CCCC2)CC1	-2.265%
CC(C)c1ccc(-n2ncc(C(=O)N(C)C3CCN(C)CC3)c2N)cc1	117%
Cc1cnn(CCCNC(=O)NC2CCN(CC(F)(F)F)C2=O)c1 (centres undefined)	-8.389%
Cc1csc(C2CCCCN2C(=O)CN(C)C(C)C)n1 (centres undefined)	91.31%
Cc1ccc(Cl)c(NC(=O)c2cccc(CN3CC[C@H](O)C3)c2)c1	25.72%
CCCn1ncc2c(C(=O)Nc3n[nH]c(SC)n3)cc(C3CC3)nc21	6.515%
CC[C@H]1N(Cc2ccco2)CCC[C@]12CCC(=O)N2C	102.2%
CCN(CC1CCOC1)S(=O)(=O)Cc1cc(Cl)ccc1OC (centres undefined)	-20.98%
CC(=O)N1CCN(Cc2coc(-c3cccc(F)c3)n2)CC1	97.72%
CN1CCOC(CNC(=O)Cc2ccccc2F)C1 (centres undefined)	-10.58%
CCOC(=O)NC(CNC(=O)c1ccccn1)CC(C)C (centres undefined)	-0.8901%
COCCN1C[C@@H](C(=O)O)[C@H](c2ccccc2C)C1	-9.465%

SMILES	Percent Effect
COc1cccc(CN2CC[C@H]3[C@@H](C2)[C@H](c2ccsc2)CN3C(C)=O)c1	146.6%
Nc1cc2c(nn1)CCN(C(=O)c1ccccc1Oc1cccnc1)C2	-10.76%
COc1ccc(C(C(=O)O)N2CCC(O)(c3cccnc3)CC2)cc1Cl (centres undefined)	2.828%
CN(Cc1ccc2c(c1)OCO2)C(=O)c1ccn(C)c(=O)c1	11.43%
C=C(C)CN1CCC(n2cc(C3CCCC3)nn2)CC1	14.96%
COc1ccccc1N1CCCC(Nc2nccnc2C#N)C1 (centres undefined)	-6.167%
Cc1cc(OCc2cccc(F)c2)ccc1NC(=O)C(C)NC(N)=O (centres undefined)	-0.2467%
C1CCN(CCOC2CCNC2)CC1.Cl.Cl (centres undefined)	-5.434%
O=C(NCCCn1cccn1)C1COCC(=O)N1Cc1ccccc1 (centres undefined)	-30.45%
COCCN1CCC(CNC(=O)CCc2cc(F)ccc2F)C1 (centres undefined)	-0.9804%
O=C(CCc1ccccc1Br)NCC(=O)NCc1ccccc1	2.467%
COc1ccc(CN2C[C@H]3CC[C@](O)(c4ccc(C)cn4)[C@H]3C2)c(F)c1.O=C(O)CC(O)(CC(=O)O)C(=O)O	-13.42%
CC1CN(Cc2cccc(CNC3CCCC3)c2)CCO1 (centres undefined)	2.611%
CSCCc1n[nH]c2c1CN(S(=O)(=O)c1cn(C)c(C)n1)CC2	5.686%
COc1cccnc1NC(=O)COC1CCCC1	13.24%
Cc1nc(C(C)C)sc1C(=O)NCCn1ccnc1	18.45%
CNC(=O)c1csc(-c2cccnc2)n1	130%
Cn1ccnc1CN1CCC2(CC1)CN(c1ccccc1)C(=O)CO2.O=C(O)C(F)(F)F	-5.115%
O=S(=O)(CCN1CCOC(Cn2cncn2)C1)c1ccccc1 (centres undefined)	-0.6358%
c1csc(-c2noc(CCCNC3CCc4ncnn4C3)n2)c1 (centres undefined)	7.784%
